Measurements from PubChem BioAssay AID1259240 (Keith Lab, Institute of Cancer Science, University of …, 2017).
Activity calls are given as the source filed them. Rule as the data show it: active = fold change mostly below about -2 (no sharp cut-off); inactive = mostly above about -1.8.

Assay: TERT promoter activity modulators, primary screen, cell-based, luciferase reporter, human (AID 1259240)
Conditions: A2780 TERT promoter luciferase reporter, 16 h; at 20 µM, fold versus average of vehicle-only wells
With `Cc1nc2cc(-c3ccccc3)nn2c(C)c1CCC(=O)NC(C)c1ccc2c(c1)OCCO2` (centres undefined) the fold change was -3.95 (active). In the case of `COc1ccc(-c2n[nH]c3c2C(c2ccc(Cl)cc2)NC3=O)cc1` (centres undefined), the fold change is reported as -3 (active). In the case of `CCN(CC)CCNc1nc2c(c(=O)[nH]c(=O)n2C)n1CCCc1ccccc1`, the fold change is reported as -2.06 (active). In the case of `CCCN(CCC)S(=O)(=O)c1ccc2c(c1)oc(=O)n2CC(=O)OCC`, the fold change is reported as -1.16 (inactive). In the case of `N=c1n(CCN2CCOCC2)c2ccccc2n1CC(O)c1ccco1` (centres undefined), the fold change is reported as -2.53 (active). For `Cc1ccn2c(NC(=O)CC(C)C)c(-c3ccc(F)cc3)nc2c1`, the fold change was -2.38 (active). In the case of `Cn1c(=O)c2c(SCC(=O)N3CCCc4ccccc43)nc(-c3ccco3)nc2n(C)c1=O`, the fold change is reported as 1.45 (inactive). For `N#Cc1ccccc1Cn1c(=O)n(-c2ccc(CC(=O)NCc3ccco3)cc2)c(=O)c2sccc21`, the fold change was -1.2 (inactive). In the case of `CC(C)(C)OC(=O)CN1C(=O)c2ccccc2S1(=O)=O`, the fold change is reported as 1.98 (inactive). In the case of `O=C(O)C1CCN(c2nc3ccccc3n2Cc2ccccc2F)CC1`, the fold change is reported as 1.02 (inactive). For `CCCSc1nnc2c3ccccc3n(CC)c2n1`, the fold change was -1.73 (inactive). With `CCCN1CN=C(Nc2nc(C)c3ccc(C)cc3n2)NC1` the fold change was -2.8 (active). For `COC(CNS(=O)(=O)c1cccc2cccnc12)OC`, the fold change was -1.06 (inactive). With `COc1ccc2cc(S(=O)(=O)c3ccc(Cl)cc3)c(=O)oc2c1` the fold change was -2.33 (active). For `CN(CC(=O)NCc1ccco1)S(=O)(=O)c1ccc2c(c1)CCC(=O)N2`, the fold change was -1.35 (inactive). In the case of `CCOC(=O)N1CCN(c2c(NCCCOC)c(=O)c2=O)CC1`, the fold change is reported as 1.11 (inactive). With `Cn1cnc2c(sc3nc(N4CCOCC4)c4c(c32)CC(C)(C)OC4)c1=O` the fold change was 1.1 (inactive). In the case of `O=C(CSc1nc2[nH]ncc2c(=O)n1-c1ccccc1)Nc1nsc(-c2ccc(Cl)cc2)n1`, the fold change is reported as 1.26 (inactive). For `Cc1oc(-c2ccccc2F)nc1CSc1nc2ccncc2[nH]1`, the fold change was -1.15 (inactive). For `O=c1[nH]c(CN2CCN(CCO)CC2)nc2ccccc12`, the outcome was “inactive”. In the case of `Fc1ccc(-c2nnc3ccc(N4CCOCC4)nn23)cc1`, the fold change is reported as 1.05 (inactive). For `COc1ccc(-c2nc(CSc3nc4c(c(=O)[nH]3)CCC4)c(C)o2)cc1`, the outcome was “inactive”. In the case of `Cc1ccc2c(C)nc(NC3=NCN(CCN4CCOCC4)CN3)nc2c1`, the fold change is reported as 1.05 (inactive). For `CC1=NN(c2nc3ccccc3nc2-n2nc(C)cc2C)C(=O)C1`, the fold change was -1.08 (inactive). For `CCS(=O)(=O)N1N=C(c2ccc(NS(C)(=O)=O)cc2)CC1c1ccccc1` (centres undefined), the fold change was 1.35 (inactive). With `O=C(O)c1ccc(CNc2c(N3CCOCC3)c(=O)c2=O)cc1` the fold change was 1.05 (inactive). With `NC(=O)c1ccc(N=c2oc3ccccc3cc2S(=O)(=O)c2ccccc2)cc1` the fold change was 1.06 (inactive). In the case of `CC1CCOC2(O1)C(=O)N(CN1CCN(c3cccc(Cl)c3)CC1)c1ccccc12` (centres undefined), the fold change is reported as -1.15 (inactive). With `O=C(CSc1ncnc2ccccc12)NCc1ccc2c(c1)OCO2` the fold change was -1.09 (inactive). With `O=C1N=C(N2CCOCC2)S/C1=C1\C(=O)N(Cc2ccccc2)c2ccccc21` the fold change was -2.02 (active). For `CCOc1cc2c(cc1OCC)C(c1ccc(Cl)c(Cl)c1)CC(=O)N2` (centres undefined), the fold change was 1.29 (inactive). With `CCOC(=O)c1sc(NC(=O)c2cc(C)no2)c(C(=O)OCC)c1C` the fold change was 1.26 (inactive). In the case of `CCOC(=O)c1c(NC(=O)Nc2ccc(F)cc2)sc2c1CCN(C(=O)OCC)C2`, the fold change is reported as -1.41 (inactive). For `COc1cc2nc(CN3C(=O)c4ccccc4C3=O)oc(=O)c2cc1OC`, the fold change was -2.87 (active). For `O=c1/c(=C/c2c(F)cccc2Cl)sc2nc(-c3ccco3)nn12`, the fold change was 1.03 (inactive). For `O=C(NCCN1CCCCCC1)C1CCC(CNS(=O)(=O)c2cccc3nsnc23)CC1` (centres undefined), the fold change was -1.56 (inactive). In the case of `CCc1nc(N)c(C#N)c(-c2cccnc2)c1C`, the fold change is reported as -2.52 (active). With `COCCCNc1nc2c(-c3ccccc3)nnn2c2ccccc12` the fold change was 1.02 (inactive). For `Cc1nc(SCc2cccc(C(F)(F)F)c2)c2c(=O)n(C)c(=O)n(C)c2n1`, the fold change was 1.26 (inactive).
